Screening results from PubChem.
An excerpt weighted towards active compounds, which were near 3.5% of everything screened.
mHTT CaM bind = disrupts binding of mutant huntingtin to calmodulin; AlphaScreen His-mHTT/GST-CaM binding, luminescence; inhibition, % at 15 µM; hit rate 3.6% among 190,000
Pf apPOL block = Pf-apPOL DNA polymerase inhibition. Recombinant Pf-apPOL, molecular beacon fluorescence, 1.5 h. inhibition, % at 10 µM. hit rate 0.25% among 210,000. AID 1794808
Hits are given with their value; 0 = inactive; - = no result given. Cut-off read from the data, not from the text of the source: active = inhibition above about 50%; inactive = the rest.

SMILES	mHTT CaM bind	Pf apPOL block
Cc1nn(-c2cccc(Cl)c2)c2c1C(c1ccncc1)C(C#N)=C(N)O2 (centres undefined)	0	0
O=C(c1ccccc1)N1CCN(c2[nH]ncc2-c2ccccc2)CC1	77	0
COc1ccc(Nc2ccc(C(F)(F)F)cc2[N+](=O)[O-])cc1	53	0
CCN(CC)CCCNC(=O)CC1CCN(C(=O)c2ccc(C)cc2)CC1	0	0
Cc1cccc(NC(=O)Nc2ccc3c(c2)N(S(C)(=O)=O)CC3)c1	0	0
Cc1ccccc1Cc1c(C)nc2c(C(=O)NC3CCCC3)cnn2c1C	0	0
CC1C(=O)N(c2ccc(F)cc2)CCN1C(=O)c1ccc(Cl)cc1 (centres undefined)	0	0
COCCNC(=O)Cc1cccn1-c1ccc(C)cc1	0	0
CC(C)CN1CCC(C(=O)N2CCCC2)CC1	0	88
N#Cc1ccsc1NC(=O)c1ccc(S(=O)(=O)N2CCOCC2)cc1	0	0
O=c1c2cn[nH]c2nc(SCc2ccc(C(F)(F)F)cc2)n1-c1ccccc1	63.0	0
c1ccc(CNc2nc(-c3ccncc3)nc3c2CCC3)nc1	0	0
COc1ccc(C2C3=C(Nc4ncnn42)c2ccccc2OC3c2cccc(Cl)c2)cc1 (centres undefined)	0	0
O=C(Nc1cccc(Cl)c1)c1ccc(F)c(S(=O)(=O)NCc2cccs2)c1	0	0
Cc1c(C(=O)N2CCCC2)sc2ncn(CC(=O)Nc3cccc(C(F)(F)F)c3)c(=O)c12	0	0
O=C1N=C(N2CCOCC2)S/C1=C\c1cccs1	0	0
Cc1cccc(C2CC(c3ccc(Br)cc3)Nc3nc(N)nn32)c1 (centres undefined)	55	0
CCCCN1C(=O)C(C)(C(=O)NC2CCCC2)Oc2cccnc21 (centres undefined)	0	0
CC(=O)N1N=C(c2c(-c3ccccc3)c3cc(Br)ccc3[nH]c2=O)CC1c1ccco1 (centres undefined)	95	0
COc1ccc(-c2ccc(CN3C(C(C)C)C(=O)N(Cc4cn(Cc5ccco5)nn4)CCS3(=O)=O)cc2)cn1 (centres undefined)	0	0
COc1cc(OC)cc(N2C=C(C#N)S(=O)(=O)c3ccccc32)c1	0	0
CC(=O)N1N=C(c2c(-c3ccccc3)c3cc(Cl)ccc3[nH]c2=O)CC1c1ccccc1F (centres undefined)	0	0
FC(F)(F)c1cc(N=Cc2ccc(-c3cccs3)s2)cc(C(F)(F)F)c1	-	0
CCN(CC)C(=O)c1c(Cl)nc(C)c(Cl)c1C	0	0
O=[N+]([O-])c1ccc(C=Nc2ccc(S(=O)(=O)Nc3nccs3)cc2)cc1	62	0
SMILES	mHTT CaM bind	Pf apPOL block
COc1ccc(CNC(=O)CCC(=O)N2CC3CCCN3c3ccccc32)c(OC)c1 (centres undefined)	0	0
CC1CCN(C(=O)c2cc3n(n2)C(C(F)(F)F)CC(c2ccccc2)N3)C2CCCCC12 (centres undefined)	58.0	0
CCN(CC)C(=O)CC(c1cc(OC)c(OC)c(OC)c1)c1c(OC)cc(OC)c2c(-c3ccccc3)cc(=O)oc12 (centres undefined)	69	0
COc1ccccc1NC(=O)N1CCc2c(c3cc(F)ccc3n2C)C1	82	0
c1ccc(-c2ccccc2-c2ccccc2)cc1	-	0
COc1ccccc1NCC(=O)c1ccc(C)c(C)c1	0	65
Cc1ccc(CNC(=O)C2CCCN(c3ncccc3-c3noc(C4CCC4)n3)C2)cc1 (centres undefined)	0	0
CCC(=O)N1CCc2c(c(C(=O)NCc3ccccc3)nn2C)C1	0	0
COc1cc2c(cc1NCc1ccccn1)oc1ccccc12	0	0
CSc1nc2ccccc2n1CC(=O)Nc1ccc(F)cc1	0	0
C[C@@]12CCC=C[C@H]1[C@H](c1ccc3ccccc3c1)N(Cc1ccccc1)C2=O	82	0
Cn1c(C(=O)NN=Cc2cccs2)cnc1SCc1ccc(Cl)cc1	-	0
O=C(NC1CCCCC1)c1nn2c(c1Cl)NC(c1cccs1)CC2C(F)(F)F (centres undefined)	0	0
Cc1cc(C)nc(SC(NC(=O)c2ccccc2)C(=O)c2ccccc2)n1 (centres undefined)	94	0
O=C(C1CCCC1)N1CCN(c2nc(CN3CCOCC3)cs2)CC1	0	0
CC(C)(C)c1ccc(C(=O)Nc2ccccc2C(=O)O)o1	0	0
COc1ccc(Cl)cc1NC(=O)C1CCN(c2nccc(C)n2)CC1	0	0
COCC(C)NC(=O)C(=O)Nc1ccc(OC)c(Cl)c1 (centres undefined)	0	0
CC(=O)Nc1nc(C(c2ccccc2)c2ccccc2)cs1	0	0
COc1cc(OC)c(C2N(c3ccc(Cl)cc3)C(=O)C3CCCN32)cc1OC (centres undefined)	67.3	0
COc1ccc(-c2ccc(C(=O)N3CCc4ccccc4C3)s2)c(OC)c1OC	83.4	0
COc1ccc(OCC2c3cc(OC)c(OC)cc3CCN2C(=O)c2c(F)cccc2F)cc1 (centres undefined)	0	82
O=C(NCCOc1ccc(F)cc1)c1cc(C2CC2)on1	0	0
COCCc1nc(C2CCCN(Cc3cccs3)C2)n[nH]1 (centres undefined)	0	0
COc1ccc(OC)c(/C=C2\C(=O)Nc3ccc(Br)cc32)c1	54	0
SMILES	mHTT CaM bind	Pf apPOL block
Cc1ccc(NC(=O)N2CCC3(CC2)Nc2ccccc2-n2cccc23)cc1	0	0
Fc1ccc(CN2CCc3nc(N4CCOCC4)ncc3C2)cc1	0	0
O=C(CN1CCC2(CC1)NC(=O)N(Cc1ccc(F)cc1)C2=O)NCC1CCCO1 (centres undefined)	0	0
C=CCNC(=O)C1CCN(c2ncccc2NC(=O)Nc2ccc(C)c(C)c2)CC1	0	0
CC(C)CC1=NN2C(=N)/C(=C/c3ccccc3)C(=O)N=C2S1	0	0
COc1ccc(C2CC(O)(c3ccccc3)Oc3cc(OC)ccc32)cc1 (centres undefined)	80	0
CCC(=O)NCc1nc2c(n1C)CN(S(=O)(=O)c1cccc(C#N)c1)CC2	0	0
CCOc1ccc(C2=CC(c3ccccc3F)n3ncnc3N2)cc1Cl (centres undefined)	0	0
Cc1ccccc1Cn1nc(C)c(NC(=O)c2noc3c2CCCC3)c1C	0	0
CCC1CN(C(=O)NCCC(C)C)c2ccccc2O1 (centres undefined)	0	0
COc1ccc(-c2c(C)oc3cc(O)ccc3c2=O)cc1	0	62.3
O=C(NC(Nc1ccccc1Cl)C(Cl)(Cl)Cl)c1cccc([N+](=O)[O-])c1 (centres undefined)	74.0	0
Cc1c(C(=O)Nc2ccc(F)c(F)c2)cccc1[N+](=O)[O-]	0	0
O=C(CSc1cn(Cc2ccc(F)cc2)c2ccccc12)N1CCCCC1	0	0
Cc1ccc(C)n1-c1ccc(Cl)cc1O	92.8	0
Cc1cccc(-c2noc(C3CCCN3C(=O)Cc3cccc(Cl)c3)n2)c1 (centres undefined)	79	0
Cc1cc(C)c(OCC(=O)Nc2ccccc2[N+](=O)[O-])c(Cl)c1	0	0
Cn1ncc(N2CCCC(C(=O)NCCCN3CCCCC3)C2)cc1=O (centres undefined)	0	0
Nc1c(C(=O)NCc2cccs2)nnn1Cc1ccccc1Cl	0	0
CCc1ccc(N2C(=O)C3N=NN(c4cccc(C)c4C)C3C2=O)cc1 (centres undefined)	0	0
